Test results as given in PubChem BioAssay (NCI).
Values joined by “and” are separate entries in the source; they are usually repeats but may differ in a detail not shown here. Identical values can stand only once. Compounds without any hit were thinned out: in the full panel of roughly 83,000, 20% have a hit.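 Method: cells in 96-well plates; compound added at one concentration; 48 h incubation; percent growth measured; values under 10 scored active.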 Values without a mark were called inactive. Active and inactive are the calls of the source.

Test system: HL-60(TB) leukemia
Assay: NCI-60 one-dose screen, 48 h (100 = growth as untreated, 0 = no growth, -100 = all killed)
Conditions: 10 µM unless noted

Compound | growth
O=C(/C=C/c1cccs1)c1ccc(Cl)nc1 | 100%
CC1CCCC(=O)O1 (stereo not given) | 102% and 119%
CCCCCCCCOc1ccc(/C=N/Nc2cc(C)nc3ccc(Cl)cc23)cc1 | 13.5%
Cc1ccccc1NC(=O)c1sc2nc(C)c(C(=O)/C=C/c3ccccc3)cc2c1N | 8.8% (active)
N#Cc1ccc2c(c1)C(=O)c1c-2n(CCCN)c(=O)c2cc([N+](=O)[O-])ccc12 | -91.8% (active)
CCOc1ccc(-c2nonc2NC(=O)c2cccc(C)c2)cc1OCC | 73%
ClCCn1c(CCl)nc2ccc(Cl)cc21 | -69% (active)
Nc1nc(-c2ccccc2)nc(N)c1N=O | 18.8%
COc1cccc(/C=C/C(=O)c2cc3c(N)c(C(=O)Nc4ccccc4)sc3nc2C)c1 | 16.9%
COc1cccc(C(=O)N(c2ccc(F)c(F)c2)C(C(=O)NC(C)(C)C)c2cc3c(C)cc(C)cc3nc2Cl)c1 (stereo not given) | 63.3%
CC(=O)Nc1nc(C)c(C(=O)NNC=O)s1 | 104%
O=c1c2cc(F)ccc2sc2c(Nc3ccncc3)nc3ccccc3c12 | 6.35% (active)
COc1c(Cl)cc(Cl)c2ccc(C=C3C(=O)NC(=S)NC3=O)nc12 | 102%
COC(=O)[C@H](Cc1ccccc1)NC(=O)[C@@H](OC)[C@@H]1Cc2cc3cc(OC4CC(OC5CC(O)C(O)C(C)O5)C(O)C(C)O4)c(C)c(O)c3c(O)c2C(=O)[C@H]1OC1CC(OC2CC(OC3CC(C)(O)C(O)C(C)O3)C(O)C(C)O2)C(O)C(C)O1 (stereo not given in full) | -9.07% (active)
Cc1nc2ccccc2c2nnc(SCC(=O)N(Cc3ccccc3)c3ccccc3)n12 | 105%
COc1ccc(/C=C/C(=O)C(=O)/C=C/c2ccc(OC)c(OC)c2)cc1OC | 35.4%
COc1ccccc1C(=O)/C=C/c1cc2cccc(OC)c2[nH]c1=O | -10.5% (active)
CCN(Cc1ccc(CN(CC)C(=O)C(Br)Br)cc1)C(=O)C(Br)Br | 13.1%
COc1ccc(C2CC(c3cccc(Nc4ccncc4)c3)=NN2c2ccc(Cl)cc2)cc1 (stereo not given) | -46.5% (active)
CC[C@@]1(O)C(=O)OCc2c1cc1n(c2=O)Cc2c-1nc1ccccc1c2/C=N/OC(C)(C)C | -29% (active)

Compound | growth
Cn1cc(-c2csc(-c3cn(CCCN4CCCCC4)c4ccc(Br)cc34)n2)c2cccnc21 | 0.828% (active)
COc1cc(-c2csc(NC(=O)Nc3cccc(C(F)(F)F)c3)n2)cc(OC)c1OC | 44.6%
IC(I)I | 98.3%
CC(=O)Nc1ccc(O)cc1 | 88.3% and 74.2%
COc1ccc(-c2nsc3c2NC(=O)CC3c2ccc(Cl)cc2)cc1 (stereo not given) | 80.1%
N#Cc1c(-c2ccc(Cl)cc2)nc(SCC(=O)NC2=NN=C(c3ccccc3)CS2)[nH]c1=O | 4.11% (active)
COc1cc(Nc2c(C#N)cnc3cc(OCCCN4CCN(C)CC4)c(OC)cc23)c(Cl)cc1Cl | 6.54% (active)
Nc1c(C(=O)c2ccc(F)cc2)sc2nc3c(cc12)CCCC3 | 70.2%
Clc1ccc(C2c3ccccc3-c3nccn32)c(Cl)c1 (stereo not given) | 48.6%
CCNC(=O)CCCCC(=O)c1c(C)[nH]c(/C=C2\N=C(c3ccc[nH]3)C=C2OC)c1C | 66.9%
COc1cc(C2NC(=O)c3ccccc3N2)ccc1OCCCCCOc1c(OC)cc(C2=NOC(c3cc(OC)c(OC)c(OC)c3)C2)cc1OC (stereo not given) | 68.3%
COc1cccc2nc(Nc3cccc(NC(=O)c4cc(N5CCOCC5)cc(C(F)(F)F)c4)c3)ccc12 | 93.5%
Cc1c(C)c(N2C(=O)C=CC2=O)c(C)c(C)c1N1C(=O)C=CC1=O | 57.5%
OCC1OC(n2cnc3c(=S)nc[nH]c32)C(O)C1O (stereo not given) | 120% and 50.9%
COc1cccc(-c2nn(-c3ccccc3)cc2-c2ccnc(NCCNC(=O)Nc3ccc(Cl)c(Cl)c3)c2)c1 | 0.89% (active)
COc1ccccc1CNCCCN1C(=O)c2ccc3c4c(ccc(c24)C1=O)C(=O)N(CCCNCCCCNCCCCN)C3=O | -37.8% (active)
NNC(=O)c1ccc(C(=O)NN)cc1 | 124%
CC(=O)Nc1ccc(S(N)(=O)=O)cc1 | 101%
COc1ccc(S(=O)(=O)N2CCOCC2)cc1NC(=O)c1[nH]c(C)c2c1CCCCC2=O | 99.6% and 15%
CC(=O)Nc1ccc2c(c1)Cc1cc(F)ccc1-2 | 66.8%
